According to PubChem BioAssay (NCI):
The panel holds about 83,000 compounds, 20% with a hit somewhere; the sample as a whole holds those more often.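 Single-concentration screen, 48 h exposure, 96-well plates. Endpoint: percent growth. Below 10 = active.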 Calls of active or inactive are those of the source.

system: PC-3 prostate; assay: NCI-60 one-dose screen, 48 h (100 = growth as untreated, 0 = no growth, -100 = all killed); conditions: 10 µM unless noted

Row | Compound | growth
1 | COc1ccc(C(=O)Nc2ncc(Cc3cccc(Cl)c3)s2)cc1OC | 27.4% (inactive)
2 | CN[C@]12CC3(C=CC(=O)C=C3)O[C@@]1(Cc1ccc(OC)cc1)N(C)C(=O)N2 | 27.6% (inactive)
3 | Cc1nc2c(=O)[nH]c(SCC(=O)Nc3cccc(F)c3)nc2[nH]c1=O | 102% (inactive)
4 | O=S(=O)(Nc1ccc(Cl)cc1)c1ccc(-c2cnc(C3CC3)o2)cc1 | 24.2% (inactive)
5 | C=CCn1c(SCC(=O)Nc2ccc(C(=O)/C=C/c3ccc(Cl)cc3)cc2)nnc1-c1cc(-c2ccc(S(N)(=O)=O)cc2)nc2ccccc12 | 71.8% (inactive)
6 | CCN1C(=O)N(CC)C2C1NN=c1s/c(=C\c3ccc(Cl)cc3Cl)c(=O)n12 (stereo not given) | 24.6% (inactive)
7 | COC(=O)[C@H]1CCCN1C[C@@H](O)CN1C(=O)/C(=C\c2cc(OC)c(OC)c(OC)c2)c2ccccc21 | 91.4% (inactive)
8 | CN(C)CCCC1(c2ccc(F)cc2)OCc2cc(-c3cccc4[nH]ccc34)ccc21 (stereo not given) | 28.6% (inactive)
9 | O=C1Nc2ccc(Br)cc2/C1=N/c1n[nH]c(=S)s1 | 95% (inactive)
10 | CCOC(=O)c1cc(-c2ccc([N+](=O)[O-])cc2)n(-c2ccc(C(=O)O)c(O)c2)c1C | 23.5% (inactive)
11 | COc1ccc(-c2nn(-c3ccccc3)cc2/C=C2/SC(=S)N(C)C2=O)cc1 | 84.9% (inactive)
12 | O=C1c2cccnc2C(=O)c2c1c(C(=O)NCCn1ccnc1)c1ccccn21 | 8.68% (active)
13 | N#C/C(=C\c1ccc2ccccc2c1)c1cc2ccccc2[nH]1 | 33% (inactive)
14 | Cc1noc(C)c1C(=O)OCc1coc2ccccc2c1=O | 70.1% (inactive)
15 | CN(C)CCNc1nc2c3cc(Cl)ccc3nn2c2ccccc12 | 46.8% (inactive)
16 | CC(=O)N1N=C(c2ccc(Nc3nc(Nc4ccc(Cl)cc4)nc(Nc4ccc(Cl)cc4)n3)cc2)CC1c1ccco1 (stereo not given) | 87.6% (inactive)
17 | CSc1nc2sc3c(c2c(=O)n1-c1ccc([N+](=O)[O-])cc1)CCCCC3 | 85.5% (inactive)
18 | Cc1cc(N)c2cc(NC(=O)/C=C\c3ccccc3Cl)ccc2n1 | -91.5% (active)
19 | CCN(C(=O)N1CCN(c2cc3c(cc2F)c(=O)c(C(=O)O)cn3C2CC2)CC1)c1nc(-c2ccc(Cl)cc2)cs1 | 10.1% (inactive)
20 | COC(=O)c1cc(-c2ccc(S(C)(=O)=O)cc2)[nH]c1N/N=C/c1c(Cl)cccc1Cl | 15.6% (inactive)

Row | Compound | growth
21 | NC(=O)c1c(NC(=O)c2ccccc2)sc2c1CCC(=O)C2 | 10.1% (inactive)
22 | Cc1ccc(C2=Nc3c(N)ncnc3NC(c3ccc4c(c3)OCO4)C2)cc1 (stereo not given) | 62.5% (inactive)
23 | COc1ccc(-c2nc(SCC(C)C)nc(N/N=C\c3ccc(F)cc3)c2C#N)cc1 | 84.9% (inactive)
24 | COc1ccc(C(c2cc(OC)c(OC)c(OC)c2)N2CCN(c3ccccc3)CC2)cc1 (stereo not given) | 73.3% (inactive)
25 | CCCC(=O)NC(c1ccc2c(c1)OCO2)c1ccc2cccnc2c1O (stereo not given) | 33.5% (inactive)
26 | OCCNCCCOc1ccc2ncnc(Nc3ccc(Oc4cccc(C(F)(F)F)c4)c(Cl)c3)c2c1 | 30.5% (inactive)
27 | COC(=O)CCC(=O)C(=O)OC | -5.82% [10 mM] (active)
28 | CS(=O)(=O)Nc1cc(-c2ccc3ncnc(Nc4c(Cl)ccc5c4OCO5)c3c2)cnc1Cl | 2.75% (active)
29 | O=C1c2c(c3c4ccc(Br)cc4oc3c3[nH]c4ccccc4c23)C(=O)N1O | 40.9% (inactive)
30 | O=C1/C(=C/c2ccc(-c3ccc(Br)cc3)o2)SC(=S)N1CCc1ccc(O)cc1 | 61.3% (inactive)
31 | CCN(CC)CCSc1nc(-c2ccccc2)c(C#N)c(=O)[nH]1 | 116% (inactive)
32 | O=C(CCCCCCN1CC(=O)N2[C@H](c3cc(Br)cs3)c3[nH]c4ccccc4c3C[C@H]2C1=O)NO | 46.9% (inactive)
33 | C#Cc1cccc(Nc2ncnc3ccc(-c4cnc(N)nc4)cc23)c1 | 27.1% (inactive)
34 | O=C(c1ccc(Cl)cc1)N1CCN(c2ccnc3cc(Cl)ccc23)CC1 | 80% (inactive)
35 | COc1ccc(/C=C2\C(=O)N=C3N2NC(c2cc(Br)ccc2O)C=C(C)N3c2ccccc2)cc1 (stereo not given) | 92.1% (inactive)
36 | O=C(NCCCCNC(=O)OCc1ccc2c(Cl)cc(Cl)c(O)c2n1)OCc1ccc2c(Cl)cc(Cl)c(O)c2n1 | 18.8% (inactive)
37 | CCCCCCCCCCCCCCCCCCOc1ccccc1CC(=O)NCC[N+]1(C)CCCC1 | 4.91% (active)
38 | C=C1CC[C@@H]2[C@](C)(COC(C)=O)[C@H](OC(C)=O)CC[C@@]2(C)[C@@H]1CC(Sc1ccccc1)C1=CCOC1=O (stereo not given in full) | 36.4% (inactive)
39 | COc1cc(CNS(=O)(=O)c2ccc(C)cc2)ccc1OCc1cn(-c2ccc(Br)cc2)nn1 | 92.2% (inactive)
40 | CC(=O)Cc1nsc(NC(=O)c2cc(-c3cc(Cl)cc(Cl)c3)oc2C)n1 | 93.7% (inactive)
